D1 potentiator – potentiators of human D1 dopamine receptor | 360,000 tested, 0.036% active | P21728 | potentiation, % at 10 µM | HEK293 TREx D1 cells, calcium flux, dopamine EC20 potentiation; in the data active means potentiation above about 30%; further: 0% is about no effect
Target sequence (P21728 whole entry, looked up): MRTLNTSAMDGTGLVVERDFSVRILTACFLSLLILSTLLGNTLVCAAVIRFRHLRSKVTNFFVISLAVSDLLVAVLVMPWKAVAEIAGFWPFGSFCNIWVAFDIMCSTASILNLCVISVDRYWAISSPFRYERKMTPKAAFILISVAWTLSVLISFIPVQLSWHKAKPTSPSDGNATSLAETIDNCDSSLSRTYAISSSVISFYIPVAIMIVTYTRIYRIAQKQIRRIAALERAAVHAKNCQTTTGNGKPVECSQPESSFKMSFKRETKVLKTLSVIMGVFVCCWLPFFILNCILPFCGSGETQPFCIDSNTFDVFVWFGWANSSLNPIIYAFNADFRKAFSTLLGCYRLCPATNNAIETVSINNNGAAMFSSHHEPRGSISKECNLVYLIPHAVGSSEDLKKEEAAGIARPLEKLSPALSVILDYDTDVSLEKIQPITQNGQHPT
D1 ag – agonists of human D1 dopamine receptor | activation, % at 2 µM | HEK293 T-REx D1 cells, calcium flux, agonist mode | P21728 | 360,000 tested, 1% active; in the data active means activation above about 30%; further: 0% is about no effect
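Tetracycline-induced HEK293 TREx D1 cells, force-coupled to calcium signalling, were dye-loaded with a no-wash calcium kit. Compound was pin-added after a 10 s baseline. Fluorescence was read kinetically at 1 cycle/s for 180 s, with calcium rises flagged as agonism.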
D3 ag – D3 dopamine receptor (human) agonism; P35462; D3R DiscoveRx beta-arrestin cells, luminescence, 90 min; max activation, %; 410,000 tested, 0.58% active; in the data active means max activation above about 30%; further: 0% is about no effect
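Cells at 1500/well, incubated overnight, then treated with pinned compounds (dopamine as control) for 90 min at 37 degrees C. DiscoveRx reagent added for 30 - 60 minutes at room temperature; luminescence read.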
BCR signal inh – blocks chronic active B-cell receptor signaling. ABC-DLBCL IkBa-CBG/CBR reporter, luminescence ratio, 4 h. Potency, µM (doses to about 46.1 µM), for inactives: top-dose activity change, negative = inhibition, usual class: inhibitors. 340,000 tested, 0.05% active. AID 493014; active means well fitted inhibition curve with a large enough effect in the signal ratio, with a control signal flat, not every such curve was filed as active; inconclusive means small, poorly fitted or top-dose-only effect, or effect the other way, or a change in a side signal; the % refers to the signal ratio;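 further: potency means the concentration at half of the fitted maximal effect; plate controls were basal doxycycline-induced cells for no effect and cells given 10 µM MG132 for full effect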
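TMD8 ABC-DLBCL cells carrying doxycycline-inducible green luciferase fused to IkappaBalpha plus unfused red luciferase were exposed to compounds (up to 46 uM) for 4 hrs at 37C. Activity came from the overlap-corrected green/red luminescence ratio.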
D1 antagonist – antagonists of human D1 dopamine receptor; P21728; activity change, negative = inhibition, % at 10 µM; HEK293 TREx D1 cells, calcium flux, dopamine EC80; active compounds read low; 360,000 tested, 3.2% active; in the data active means activity change below about -30%; further: on the % scale 0 is the no-effect control and ±100 the full control effect
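After overnight tetracycline induction at 30 C, force-coupled D1 HEK293 cells took up a no-wash calcium dye at room temperature. Compounds were added and monitored 180 s, and the response to EC80 dopamine was then recorded.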
DRD3 antagonist – D3 dopamine receptor (human) antagonism; 360,000 tested, 2.5% active; D3R cells, DiscoveRx beta-arrestin luminescence, antagonist mode; active compounds read low; max response, negative = inhibition, %; P35462; in the data active means max response below about -50%; inconclusive means no clear call, values can overlap the other calls; further: on the % scale 0 is the no-effect control and ±100 the full control effect
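Cells expressing the human receptor were seeded at 1500 cells/well, incubated overnight at 37 degrees C in 5% CO2, then exposed to library compounds with dopamine controls for 90 minutes at 37 degrees C before luminescent detection.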
Active calls of the source: *; u = inconclusive; x = not tested or not shown; ! = a repeat was not active. Only some compounds are listed: those with a hit (about 6% of all), similar ones and a draw of the others.

SMILES | D1 potentiator | D1 ag | D3 ag | BCR signal inh | D1 antagonist | DRD3 antagonist
Cc1ccc(S(=O)(=O)NC(C(=O)Oc2ccc3c(C(F)(F)F)cc(=O)oc3c2)c2ccccc2)cc1 (centres undefined) | -5.8 | 56.9* | 7.4 | 8.5% | -9.0 | 10.7
C[C@H](O)[C@@H]1C(=O)N2CCc3c([nH]c4ccccc34)[C@@H]2C[C@@H]1N(C)C(=O)Nc1cc(Cl)cc(Cl)c1 | x | x | -9.5 | x | x | u
CCOC(=O)c1sc(N2C(=O)c3oc4ccc(F)cc4c(=O)c3C2c2ccc(O)cc2)nc1C (centres undefined) | -0.8 | 0.9 | 3.6 | x | 8.3 | x
CCOC(=O)C1CCN(Cc2ccc(OCc3ccccc3)c(OC)c2)CC1 | 16.9 | 1.3 | -8.4 | 5.0% | 5.4 | 2.2
Cc1ccc(Sc2cc(NCCCO)c([N+](=O)[O-])c3nonc23)cc1 | 3.4 | 9.6 | -0.9 | 3.5% | 2.2 | -9.8
CCOCCCn1cc(C(=O)c2cc(Br)ccc2O)cc(C#N)c1=O | -9.9 | 20.8 | -15.2 | -16.6% | -35.6* | -19.1
CCO[C@@H]1c2c(ccc3ccc(=O)oc23)OC(C)(C)[C@@H]1O | -1.9 | -1.5 | 0.6 | -4.2% | 8.4 | 19.2
CC(c1ccccc1)N1CCC(CNC(=S)Nc2cccc(Cl)c2)C1 (centres undefined) | -3.5 | 45.1* | -11.2 | u | -53.6* | u
CCN(C(=O)Cn1c(=O)n(Cc2ccc3c(c2)OCO3)c(=O)c2ccc(C(=O)NC3CCCCC3)cc21)c1cccc(C)c1 | -2.0 | 7.1 | 6.8 | x | -53.9* | x
CC(C)n1nnnc1-c1cccc(Cl)c1 | 14.6 | 2.4 | 8.1 | 3.1% | -0.7 | -50.6*
COc1ccc(CN2COc3ccc4c(-c5ccccc5)cc(=O)oc4c3C2)cc1OC | -2.0 | 1.4 | -22.3 | x | -3.4 | x
CS(=O)(=O)Nc1ccc(C2=NN(C(=O)c3cccc(F)c3)C(c3cccs3)C2)cc1 (centres undefined) | -7.5 | 0.9 | 1.8 | -14.6% | -2.5 | 7.0
O=C(CSc1nc2c([nH]c3ccccc32)c(=O)n1-c1ccc(F)cc1)NCC1CCCO1 (centres undefined) | 0.8 | -0.3 | -12.6 | x | -7.2 | x
CC1CCN(CCCNC(=O)c2ccc3c(=O)n(CCc4ccccc4)c(=O)[nH]c3c2)CC1 | -1.4 | 3.2 | -5.3 | 4.1% | -42.4* | -28.0
Cc1cccc(NS(=O)(=O)c2ccc3c(c2)CCN3C(=O)C2CC2)c1C | -1.2 | 19.9 | 9.1 | x | -21.4 | x
COc1ccccc1NS(=O)(=O)c1cn(C)c(C)n1 | -3.2 | 0.2 | -5.7 | x | -7.7 | x
CSc1ccc(S(=O)(=O)NCC(=O)OCC(=O)N(Cc2ccccc2)C(C)C)cc1[N+](=O)[O-] | -9.8 | -0.3 | -1.5 | u | -35.2* | -5.7
Cc1cc(C)c2c(CC(=O)N3CCN(c4cccc(Cl)c4)CC3)coc2c1 | -0.1 | 4.5 | 8.9 | x | 33.8 | x
CC(=O)Nc1ccc(CC(=O)O)cc1 | -0.1 | 47.2* | 6.7 | 10.6% | -4.4 | 46.4
COc1ccc(C(C)(C)C)cc1NC(=O)COC(=O)c1cc(SC)ccc1Cl | -3.3 | 10.0 | -14.4 | u | -25.1 | -17.5
Cc1ccc(-c2ccc(C3C(C#N)=C(N)Oc4n[nH]c(C)c43)o2)cc1 (centres undefined) | -12.5 | 13.5 | 0.4 | u | -47.8* | -25.8
COc1cccc(NC(=O)CSC2=Nc3ccccc3N=C(c3ccc(F)cc3)C2)c1 | -2.8 | 9.6 | 6.8 | x | -4.0 | x
CN(C)CCN(C)C1CN(C2CCCC2)S(=O)(=O)C1 (centres undefined) | x | x | 7.5 | x | x | 7.4
COc1cccc(CN2CCC(N(CCc3ccccc3)Cc3ccccc3)CC2)c1OC | -1.1 | 0.8 | -10.8 | -1.6% | -6.4 | -85.0*
CCCCCn1c(=O)[nH]c2cc(C(=O)NCCN3CCC(C)CC3)ccc2c1=O | -2.0 | 2.6 | -27.6 | 0.1% | -11.8 | 5.6
SMILES | D1 potentiator | D1 ag | D3 ag | BCR signal inh | D1 antagonist | DRD3 antagonist
O=C(COc1ccccc1[N+](=O)[O-])Nc1ccc(N2CCN(C(=O)c3cccs3)CC2)cc1 | 8.2 | 3.0 | 33.7* | u | -1.8 | 72.8
CC(C)CC(=O)Nc1ccc(S(=O)(=O)Nc2cc3c(cc2N2CCOCC2)n(C)c(=O)c(=O)n3C)cc1 | 3.0 | 3.0 | 3.7 | x | 3.3 | x
O=S(=O)(c1ccc(Cl)cc1)N1CCN(C(=S)Nc2ccc(F)c(Cl)c2)CC1 | -6.3 | 14.8 | -10.4 | 13.3% | -36.7* | -20.5
Cc1csc(-c2nc3ccccc3n2C(C)c2nc3ccccc3[nH]2)c1 (centres undefined) | x | x | -5.0 | x | x | -12.8
Cc1cc(C(=O)CSc2nnc(-c3cccs3)o2)c(C)n1-c1ccccc1 | 1.9 | 2.0 | 2.8 | 11.3% | -54.9* | 49.2
CCC(=O)Nc1ccc(N2CCN(Cc3ccccc3)CC2)cc1 | -1.9 | 1.8 | -14.1 | -2.1% | -12.8 | u
COc1ccccc1CNC(=O)CN1C(=O)CSc2c1c(C)nn2-c1ccccc1 | -4.2 | 0.4 | -0.9 | x | -5.2 | x
O=C(c1cc(-c2ccc(Cl)cc2)on1)N(Cc1cccc(F)c1)Cc1ccco1 | 0.2 | 33.4* | -10.7 | x | -3.9 | x
CC(C)(C)n1nc(C2CC2)cc1NC(=O)Nc1ccc(Cl)cc1 | -9.4 | 9.7 | 0.9 | u | -40.8* | 15.9
O=C1CC(c2nnc(Cc3ccccc3Cl)o2)CN1c1ccccc1 (centres undefined) | -5.2 | 4.4 | 0.6 | x | -3.0 | x
COc1ccc(CC(=O)Oc2ccc(C)cc2Br)cc1OC | -4.1 | 12.4 | 3.3 | -2.1% | -32.1* | 7.3
N#C/C(=C(O)\C=C\c1ccccc1)c1nc2ccccc2[nH]1 | -16.0 | 2.5 | -5.4 | u | -30.8* | -23.9
Cc1ccc(C)c(C(=O)C(C)Sc2nc3nn(-c4ccccc4)c(=O)c-3c3n2CCCCC3)c1 (centres undefined) | 2.4 | 3.6 | -8.8 | u | -35.9* | -7.1
O=C1N(c2ccccc2)c2ccccc2[C@]12C[C@H](O)CO2 | x | x | 0.5 | x | x | 5.2
CN(C)c1ccc(/C=C/c2nc3ccccc3c(=O)n2-c2ccc(C(=O)O)cc2)cc1 | -5.1 | 102.1* | 6.7 | u | 2.1 | 7.5
O=C(NC(c1ccc(Cl)cc1)c1cnccn1)C1CCN(CCCOc2ccccc2)CC1 (centres undefined) | x | x | -12.9 | x | x | -84.2*
COc1cc(C(=O)N2CCN(C/C=C/c3ccccc3)CC2)cc(OC)c1OC | -1.6 | 0.2 | 33.2* | -1.0% | 0.9 | 28.9
CCOC(=O)c1c(NC(=O)CSc2ncccn2)sc2c1CCN(Cc1ccccc1)C2 | -11.2 | 7.3 | -11.8 | u | -77.7* | -81.0*
